From PubChem BioAssay AID1159580 (chemical genetic matrix, 2015)
Where “and” joins values, the source holds several entries; their conditions need not be identical. Identical values can stand only once. Screen size: about 5,500 compounds; about 2,000 (36%) were called active. Roughly 18% stayed inconclusive and do not appear here. Cut-off read from the data, not from the text of the source: active = normalized growth mostly below about 0.91 (no sharp cut-off); inconclusive = no clear call, values can overlap the other calls; inactive = mostly above about 0.92. The list shows a part of the results.

Assay: chemical genetic growth profiling, strain panel (AID 1159580);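 note: tested at 20 µM; growth read once vehicle control cultures reached saturation at 30 °C; 1 = growth at the plate median or of vehicle wells; lower values mean less growth of the strain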
Conditions: S. cerevisiae deletion strains, growth OD

Measured: normalized growth

CC(C)=CCc1c2c(c3occ(-c4ccc(O)c(O)c4)c(=O)c3c1O)C=CC(C)(C)O2
0.145 (active) and 0.912 (inactive): locus YJL095W, strain BCK1, stronger effect = lower value
inactive: locus YAL021C, strain ccr4, stronger effect = lower value 0.95 | locus YAL026C, strain drs2, stronger effect = lower value 0.945 | locus YAL030W, strain snc1, stronger effect = lower value 0.961 | locus YBL061C, strain skt5, stronger effect = lower value 0.949 | locus YBR009C, strain hhf1, stronger effect = lower value 0.931 | locus YBR023C, strain chs3, stronger effect = lower value 0.937 | locus YBR171W, strain sec66, stronger effect = lower value 0.98 | locus YBR279W, strain paf1, stronger effect = lower value 0.956 | locus YCL011C, strain gbp2, stronger effect = lower value 0.944 | locus YCL016C, strain dcc1, stronger effect = lower value 0.961 | locus YCL069W, strain vba3, stronger effect = lower value 0.992 | locus YCR088W, strain abp1, stronger effect = lower value 0.997 | locus YDL005C, strain med2, stronger effect = lower value 0.988 | locus YDL040C, strain nat1, stronger effect = lower value 1 | locus YDL185W, strain tfp1, stronger effect = lower value 0.966 | locus YDR001C, strain nth1, stronger effect = lower value 1 | locus YDR137W, strain rgp1, stronger effect = lower value 1 | locus YDR159W, strain sac3, stronger effect = lower value 0.959 | locus YDR195W, strain ref2 1.01 | locus YDR297W, strain sur2, stronger effect = lower value 0.924 | locus YDR334W, strain swr1, stronger effect = lower value 0.969 | locus YDR335W, strain msn5, stronger effect = lower value 0.953 | locus YDR392W, strain spt3, stronger effect = lower value 0.782 | locus YEL003W, strain gim4, stronger effect = lower value 0.932 | locus YEL037C, strain rad23, stronger effect = lower value 0.977 | locus YEL061C, strain CIN8 (second series), stronger effect = lower value 0.999 | locus YER016W, strain bim1, stronger effect = lower value 0.989 | locus YER110C, stronger effect = lower value 0.981 | locus YER111C, strain swi4, stronger effect = lower value 0.939 | locus YER155C, strain BEM2 (second series), stronger effect = lower value 0.909 | locus YFR010W, strain ubp6, stronger effect = lower value 0.946 | locus YGL078C, strain dbp3, stronger effect = lower value 0.93 | locus YGL167C, strain pmr1, stronger effect = lower value 0.986 | locus YGL227W, strain vid30, stronger effect = lower value 1 | locus YGL240W, strain doc1, stronger effect = lower value 0.994 | locus YGL253W, strain hxk2, stronger effect = lower value 0.937 | locus YHR013C, strain ard1, stronger effect = lower value 0.947 | locus YHR027C, strain rpn1, stronger effect = lower value 0.932 | locus YHR079C, strain IRE1, stronger effect = lower value 0.926 | locus YHR142W, strain chs7, stronger effect = lower value 0.948 | locus YIL125W, strain kgd1, stronger effect = lower value 0.933 | locus YJL092W, strain hpr5, stronger effect = lower value 0.983 | locus YJL095W, strain BCK1 (second series), stronger effect = lower value 0.961 | locus YJL115W, strain asf1, stronger effect = lower value 0.999 | locus YJL129C, strain trk1, stronger effect = lower value 1 | locus YJL154C, strain vps35, stronger effect = lower value 1 | locus YJL166W, strain qcr8, stronger effect = lower value 0.919 | locus YJR066W, strain TOR1, stronger effect = lower value 0.885
active: locus YBR021W, strain FUR4, stronger effect = lower value 0.518 | locus YBR229C, strain ROT2, stronger effect = lower value 0.548 | locus YBR231C, strain swc5, stronger effect = lower value 0.895 | locus YCL029C, strain bik1, stronger effect = lower value 0.616 | locus YDL035C, strain GPR1, stronger effect = lower value 0.238 | locus YDL074C, strain BRE1, stronger effect = lower value 0.313 | locus YDL101C, strain DUN1, stronger effect = lower value 0.256 | locus YDL134C, strain PPH21, stronger effect = lower value 0.235 | locus YDL192W, strain arf1, stronger effect = lower value 0.66 | locus YDR069C, strain doa4, stronger effect = lower value 0.845 | locus YDR101C, strain arx1, stronger effect = lower value 0.747 | locus YDR162C, strain NBP2, stronger effect = lower value 0.155 | locus YDR318W, strain mcm21, stronger effect = lower value 0.721 | locus YDR388W, stronger effect = lower value 0.776 | locus YDR502C, strain sam2, stronger effect = lower value 0.674 | locus YEL061C, strain CIN8, stronger effect = lower value 0.406 | locus YER015W, strain faa2, stronger effect = lower value 0.909 | locus YER155C, strain BEM2, stronger effect = lower value 0.544 | locus YER167W, strain BCK2, stronger effect = lower value 0.545 | locus YGL086W, strain mad1, stronger effect = lower value 0.67 | locus YGL173C, strain kem1, stronger effect = lower value 0.887 | locus YGL248W, strain PDE1, stronger effect = lower value 0.257 | locus YGR078C, strain PAC10, stronger effect = lower value 0.457 | locus YGR135W, strain pre9, stronger effect = lower value 0.586 | locus YGR252W, strain gcn5, stronger effect = lower value 0.557 | locus YHR079C, strain IRE1 (second series), stronger effect = lower value 0.722 | locus YHR094C, strain hxt1, stronger effect = lower value 0.888 | locus YHR129C, strain ARP1, stronger effect = lower value 0.457 | locus YHR200W, strain rpn10, stronger effect = lower value 0.724 | locus YIL066C, strain RNR3, stronger effect = lower value 0.227 | locus YIL073C, strain SPO22, stronger effect = lower value 0.137 | locus YIR030C, strain dcg1, stronger effect = lower value 0.811 | locus YJL134W, strain LCB3, stronger effect = lower value 0.677 | locus YJL164C, strain tpk1, stronger effect = lower value 0.91 | locus YJL168C, strain set2, stronger effect = lower value 0.916 | locus YJL187C, strain SWE1 (second series), stronger effect = lower value 0.161 | locus YJR043C, strain POL32, stronger effect = lower value 0.255 | locus YJR075W, strain HOC1, stronger effect = lower value 0.468
0.197 (active) and 0.903 (inactive): locus YHR030C, strain SLT2, stronger effect = lower value
